Like-named read-outs stand apart in the source and are kept apart here. About 95 (3%) of roughly 3,300 compounds showed an effect of 50% or more. The list comes from a sample in which strong results are over-represented; it also holds similar structures and randomly drawn compounds.
Tested on: HCoV-229E
Design: species or system Huh-7; HTS, protection from HCoV-229E induced cell death, luminescent cell viability (CellCounting-Lite 2.0), inhibition rate
Details: 24 h post infection, 1 h compound pre-incubation, 10 µM, inhibitor

Row | Compound | 229E Inhibition rate | 229E Inhibition rate (229E Inhibition rate, 24 h)
1 | O=c1cc(-c2ccccc2)oc2cc(O)cc(O)c12 [Chrysin] | 0% | 
2 | CCCCC[C@H](O)CC(=O)CCc1ccc(O)c(OC)c1 [[6]-Gingerol] | 52.8% | 
3 | O=C(/C=C/c1ccc(O)c(O)c1)O[C@H]1[C@H](O)C[C@](O)(C(=O)O)C[C@H]1O [Cryptochlorogenic acid] | 7.4% | 
4 | O=c1cc(-c2ccc(O)cc2)oc2cc(O)cc(O)c12 [Apigenin] | 55.5% | 
5 | O=c1c(O)c(-c2ccccc2)oc2cc(O)cc(O)c12 [Galangin] | 8% | 
6 | O=c1cc(-c2ccc(O)c(O)c2)oc2cc(O)cc(O)c12 [Luteolin] | 0% | 
7 | CC1(C)[C@@H](O[C@H]2O[C@H](C(=O)O)[C@@H](O)[C@H](O)[C@H]2O[C@@H]2O[C@H](C(=O)O)[C@@H](O)[C@H](O)[C@H]2O)CC[C@]2(C)[C@H]3C(=O)C=C4[C@@H]5C[C@@](C)(C(=O)O)CC[C@]5(C)CC[C@@]4(C)[C@]3(C)CC[C@@H]12 [Diammonium Glycyrrhizinate] |  | 0%
8 | COc1cc(O)c2c(=O)cc(-c3ccc(OC)c(-c4c(O)cc(O)c5c(=O)cc(-c6ccc(O)cc6)oc45)c3)oc2c1 [Ginkgetin] | 64.4% | 
9 | Cc1ncc(C[n+]2csc(CCOP(=O)(O)O)c2C)c(N)n1 [Thiamine monophosphate (chloride) (dihydrate)] | 12.1% | 
10 | O=c1cc(-c2ccccc2)c2c(O)cc(O)cc2o1 [LC3-mHTT-IN-AN2] | 50.8% | 
11 | COc1ccc(-c2cc(=O)c3c(O)cc(O)c(-c4cc(-c5cc(=O)c6c(O)cc(O)cc6o5)ccc4OC)c3o2)cc1 [Isoginkgetin] | 6.1% | 
12 | COc1ccc(-c2cc(=O)c3c(O)cc(O)cc3o2)cc1-c1c(O)cc(O)c2c(=O)cc(-c3ccc(O)cc3)oc12 [Bilobetin] | 22.4% | 
13 | CCCCCCC[C@H](O)CC(=O)CCc1ccc(O)c(OC)c1 [8-Gingerol] | 13.3% | 
14 | CC(=O)O[C@H]1[C@H]2[C@H]([C@@H]3[C@H]4OC(=O)[C@@](C)(O)[C@@]5(C)C(=O)C[C@@H](C)[C@@H]([C@@H]45)[C@@]3(C)[C@H]1OC(C)=O)[C@@H](OC(C)=O)C(=O)[C@H]1C[C@@H]3O[C@@H]3[C@H](OC(C)=O)[C@]21C [Taccalonolide C] | 10.3% | 
15 | O=c1cc(-c2ccccc2)c2cc(O)c(O)cc2o1 [Nordalbergin] | 17.6% | 
16 | CCCCCCCCC[C@H](O)CC(=O)CCc1ccc(O)c(OC)c1 [10-Gingerol] | 32.3% | 
